The values below come from the supplement of paper PMC10105736.

Values without a mark were called inactive.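 The calls were made as follows: active = MAPPIT score above the 99th percentile of random reference set scores in the same batch; inactive = at or below it.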

Assay in all cases: MAPPIT interaction score (arbitrary units); higher = stronger binary interaction signal, active = hit call of the paper
Experiment [1] concerns the target AP-1mu. The following applies: MAPPIT configuration: N-C; pair source set: screen_4. The procedure:
(§1)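 MAPPIT in HEK293T cells: Drosophila bait and prey ORFs (from the FlyBi ORF collection) were co-transfected in quadruplicate, with two wells stimulated by erythropoietin. Interaction-dependent JAK-STAT activation was read out with a STAT-responsive firefly luciferase reporter. Positive calls use the 99th percentile of random reference set (RRS) scores within each batch […]. Batches Dvs01 and Dvs02 used the N-N configuration and Dvs04 the N-C configuration. Pairs come from FlyBi screens, CuraGen, DPiM, Finley Y2H, Lit-BM-16, Lit-BS-16 and RRS.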

Experiment [2] addresses HLH54F. The following applies: MAPPIT configuration: N-N; pair source set: Curagen_low_conf. The procedure:
as §1

Experiment [3] deals with ATPsynG. The following applies: MAPPIT configuration: N-N; pair source set: Lit-BS-16. As to the method: as §1
Experiment [4] concerns the target sle. The following applies: MAPPIT configuration: N-N; pair source set: Lit-BS-16. The procedure:
as §1

For experiment [5], the target named is ATPsyndelta. The conditions noted are these: MAPPIT configuration: N-N; pair source set: DPIM. The procedure: as §1
The target in experiment [6] is ATPsynCF6L. The conditions noted are these: MAPPIT configuration: N-C; pair source set: screen_3. The procedure:
as §1

Experiment [7] addresses CG13643. The conditions noted are these: MAPPIT configuration: N-C; pair source set: screen_3. The procedure:
as §1

Experiment [8] has as its target Dpm3. The following applies: MAPPIT configuration: N-C; pair source set: screen_3. The procedure: as §1
Experiment [9] has as its target NaPi-T. The following applies: MAPPIT configuration: N-C; pair source set: screen_4. The procedure: as §1
Experiment [10] has as its target Pdk1. The conditions noted are these: MAPPIT configuration: N-N; pair source set: Curagen_high_conf. As to the method: as §1
Experiment [11] concerns the target ATPCL. The conditions noted are these: MAPPIT configuration: N-N. The procedure: as §1
The target of experiment [12] is Cka. The following applies: MAPPIT configuration: N-N; pair source set: Curagen_low_conf. The procedure: as §1
Experiment [13] deals with CycK. The following applies: MAPPIT configuration: N-N; pair source set: Finley_Y2H. The procedure:
as §1

Experiment [14] concerns the target Dsp1. The following applies: pair source set: RRS. As to the method: as §1
Experiment [15] addresses Fkbp12. The following applies: MAPPIT configuration: N-N; pair source set: Lit-BS-16. As to the method:
as §1

In experiment [16] the target is dod. The following applies: MAPPIT configuration: N-N; pair source set: screen_1. As to the method:
as §1

The target in experiment [17] is eIF4E3. The following applies: MAPPIT configuration: N-N; pair source set: Curagen_high_conf. As to the method: as §1
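Also: HEK293T cells with Epo stimulation, STAT-responsive firefly luciferase reporter, fold induction versus unstimulated cells divided by the larger fold induction of two negative controls lacking either bait or prey.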

B1: TfIIB (protein)
chain: MASTSRLDNNKVCCYAHPESPLIEDYRAGDMICSECGLVVGDRVIDVGSEWRTFSNEKSGVDPSRVGGPENPLLSGGDLSTIIGPGTGSASFDAFGAPKYQNRRTMSSSDRSLISAFKEISSMADRINLPKTIVDRANNLFKQVHDGKNLKGRSNDAKASACLYIACRQEGVPRTFKEICAVSKISKKEIGRCFKLTLKALETSVDLITTADFMCRFCANLDLPNMVQRAATHIAKKAVEMDIVPGRSPISVAAAAIYMASQASEHKRSQKEIGDIAGVADVTIRQSYKLMYPHAAKLFPEDFKFTTPIDQLPQM
B1: the values for the MAPPIT interaction score in experiment [1] and in experiment [2] were 1.05 and -0.376, respectively.

B2: Arp6 (protein)
chain: MANAVVVLDNGAHTAKVGLANQDEPHVVPNCIMKAKSERRRAFVGNQIDECRDTSALYYILAFQRGYLLNWHTQKTVWDYIFSKDGIGCSLENRNIVITEPQMNFQSIQEATLEILFEEYKVDGVYKTTAADLAAFNYVADSEERTTMESLNCIIIDVGYSFTHVVPFVLGRRVLQGIRRIDMGGKALTNQLKELISYRHLNVMDESHVVNQIKEDVCFVAEDFKQAMQVHYSEEKRREVTVDYVLPDFTTVKRGYVRVPGKPREDEEQQQMVSLCNERFTVPELLFNPSDIGVQQVGIPEAVADCLKACPWEAHRELLLNILIVGGSAQFPGFLPRLKRDLRALVPDDLEVSLICPEDPVRYAWYGGKEVATSPNFEEFVYTQDDYEEYGFQGINQR
As to B2, the MAPPIT interaction score is 0.0569 in experiment [3] and -0.421 in [4].

B3: ATPsynF (protein)
chain: MAFGDYPAEYNPKVHGPYDPARFYGKADVPFGQVKLGEIGAWLGRRNKTPNAVAGAVSRAWWRWQHKYVFPKRAGIAPFFQLTVASMTFFYLINYTKLKHHRNYKYH
Take B3: the MAPPIT interaction score in experiment [5] was 0.173.

B4: Mst57Da (protein)
chain: MKFLALFVTLLVVLALVSAQKSQNTNHNVIVIGAKKPGAAPAAAAAAAPAAPPAAAPAAAPAAPEAGLADAPAES
On to B4, for which the MAPPIT interaction score was 0.192 in experiment [6]; -0.565 in experiment [7]; 0.043 in experiment [8]; 1.02 in [9]; -0.52 in experiment [10].

B5: PAN3 (protein)
chain: MCSTYGLLSFEFSDTAAMDPIFFSPTNGIPSESKLATYMNRQNVATPSGYGLNNGFSLLNLDSPLNKKSQVTPQSPEFIPTRLGSTPNFYAPYHNAPMQLSNGLNGVNGLTAAAAAAAAAAAAAAAAVPSSTSSASSASVTISKTANGGASMLALQKTASIASVTIAQQQPQHPQKQQQHPPSVGGGAVSAASAPIAISGAPPNPAAAPFVSSMSAQTPLKGRGAMMRQESPTAAMISGAGPGEKSPPHGMTPHGASPIPSALPTSVHQENVGGTIYFYPTANAQNSQPVVNSMVVDGTHPALHGVSAVAPMSAGVPAAMMYTGHVYPGPSSNVVTMQPKTLLESAFFMPDEMRAEVLARNEISNLIMDAAEAAQHALPLEVENYHALYPLEPPAQPLHAKLTFPATTYRATHNTTGYKYCLRRIHGFRLQSTKCMTLVEMWKKLQHTNVVQLREVFTTKAFGDNSLVLVYDYHPGSQTLLAKYFTPAPETNGYTDPFQGEARPFSHKSNMQRTSNGPLLPEATIWSIIMQLTAGLKAIHHAGLACKVLDPTKIIVTGKRVRFSSCCISDITQFDPNASNPLALVNMHQQDDLTALGRLVLALACRCLQSVQRDNVQSSIDMVTRNYSTDLRNFIVYLFTTNNRRSVTDLMPMIGARFYTQLDALQSKIDMQEDELAKEMENGRLYRILVKLNSINERPDFNLDCTWSETGDRYMLKLFRDYLFHSVTEDGRPWLDHAHIVQCLNKLDAGSIERVQLMSRDEQSVLIVSYAELKNCLENAFSELMSSAAN
As for B5, the MAPPIT interaction score in experiment [11] (pair source set: Curagen_high_conf) is 0.129; in experiment [11] (pair source set: Lit-BS-16) it was 0.112; in experiment [12], -0.663; in [13], 3.73 (active); in experiment [14] (MAPPIT configuration: N-C), 0.178; in [14] (MAPPIT configuration: N-N) it was -0.667. Besides, the figures for the MAPPIT interaction score in experiment [15], in experiment [16] and in experiment [17] were 1.71, 2.85 (active) and 2.53 (active), respectively.
